Molecules are shown by their SMILES.

For this experiment, the system named is wheat germ agglutinin (Triticum aestivum), Alexa647-labelled. The experiment is described as follows: Alexa647-WGA lectin binding to printed small molecules – biochemical, small-molecule microarray, 635/667 nm fluorescence, artefact control for SMM control-protein annotation, profiling panel (AID 1140).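 Note: score merges 667 nm feature emission with signal to noise over triplicate slides.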 The conditions noted are these: WGA-A647 binding, 635 nm fluorescence, higher = more signal.
The compound `COCCCNC(=O)[C@@]1(Cc2ccccc2N=[N+]=[N-])N=C(c2ccc(OCCCO)cc2)O[C@H]1c1ccccc1N=[N+]=[N-]` yielded a composite z-score of 1.02.

`Cc1ccc(S[C@]2(C(=O)NC(C)C)CC(=O)N(Cc3ccccc3Cl)[C@@H]2c2ccc(CO)cc2I)cc1` returned a composite z-score of 0.648.

Compound `CC(C)c1ccc(NN2C(C(O)c3cc(C(F)(F)F)cc(C(F)(F)F)c3)C=CC3C(=O)N(c4ccccc4)C(=O)C32)cc1` (stereo not given) yielded a composite z-score of 1.13.

As for `CCOC(=O)[C@H]1C/C=C/C[C@H](C(=O)OCC)C(=O)O[C@H]2[C@@H](OC)O[C@H](CO)[C@@H](OC(=O)Nc3cccc(F)c3)[C@@H]2OC1=O`, the composite z-score turned out to be 0.452.

`C=CCC(OC(C)=O)[C@@H]1[C@@H](N(Cc2ccc(-c3cccc(C(F)(F)F)c3)o2)C(=O)c2ccc(-c3ccccc3)cc2)c2cc(OCCCO)ccc2N1C(=O)c1ccc(-c2ccccc2)cc1` (stereo not given in full) yielded a composite z-score of -0.0266.

`O=C1O[C@H](c2ccccc2)[C@H](c2ccccc2)N2[C@H]1[C@@H](C(=O)NC[C@H](O)c1ccccc1)[C@]1(C(=O)Nc3ccccc31)[C@H]2c1ccc(OCCO)cc1` gave a composite z-score of 0.864.

With `C=CCOC(=O)[C@H]1[C@@H]2C(=O)O[C@@H](c3ccccc3)[C@@H](c3ccccc3)N2[C@@H](c2ccc(OCCOC(=O)[C@H]3C[C@H]4C(=O)N5CCC[C@H]5C(=O)N4[C@H]3c3ccc(O)cc3)cc2)[C@]12C(=O)Nc1ccc(I)cc12`, the composite z-score was determined as 1.66.

Compound `O=C1NC(=O)C2C1C=CC(C(O)Cc1ccccc1)N2Nc1ccc(Cl)cc1Cl` (stereo not given) showed a composite z-score of 0.834.

As to `CN(C)C(=O)[C@]1(Cc2ccccc2N=[N+]=[N-])N=C(c2ccc(OCCCO)cc2)O[C@@H]1c1ccccc1`, the composite z-score came to 0.986.

`COCCOC(=O)N1C(=O)[C@@]2(c3cc(C#CC4=CCCCC4)ccc31)[C@H](C(=O)Nc1nc3ccccc3s1)[C@H]1C(=O)O[C@H](c3ccccc3)[C@H](c3ccccc3)N1[C@@H]2c1ccc(OCCO)cc1` displayed a composite z-score of 0.253.

For `C=CC[C@@]1(C(N)=O)N=C(c2ccc(OCCCO)cc2)O[C@@H]1c1ccccc1CN=[N+]=[N-]`, the composite z-score was found to be 1.52.

As to `C#CCN(CC1=CCCCC1)[C@H](c1ccccc1Br)[C@@H](O)Cc1ccccc1`, the composite z-score was 0.665.

Consider `COc1ccc(C(=O)Nc2ccc(CN3C(=O)[C@@]4(O[C@@H](CCO)[C@H]([Si](C)(C)c5ccc(OC)cc5)[C@H]4C)c4ccccc43)cc2)cc1`, for which the composite z-score was 0.559.

`COC(=O)[C@@]1(Cc2ccc(F)cc2)[C@H]2c3cc(C(=O)N(C)C)n(CC4CC4)c3C[C@H]2CN1C(=O)c1ccccc1` yielded a composite z-score of 1.08.

The compound `O=C(NCc1ccc(F)cc1)[C@H]1C[C@H]2C(=O)N[C@@H](Cc3ccccc3)C(=O)N2[C@H]1c1ccc(O)cc1` returned a composite z-score of -0.262.

`COc1ccc(C(=O)Nc2ccc(CN3C(=O)[C@@]4(O[C@@H](CC(=O)N5CCC[C@H]5CO)[C@H]([Si](C)(C)c5ccc(OC)cc5)[C@H]4C)c4ccccc43)cc2)cc1` registered a composite z-score of 0.763.

For `CN(C)CCCNC(=O)[C@@]1(c2ccc([N+](=O)[O-])cc2)CC(=O)N(C2CCCCC2)[C@@H]1c1ccc(CO)cc1`, the composite z-score was -0.0351.

Regarding `C=CCN1C(=O)[C@@]2(O[C@@H](CCO)[C@H]([Si](C)(C)c3ccc(OC)cc3)[C@H]2C)c2cc(NC(=O)c3ccc(OC)cc3)ccc21`, the composite z-score was found to be 0.458.

In turn, `C=C(CCCC)/C(=C/C[C@@H](OC(C)=O)c1ccccc1OCCO)c1cnc2ccccc2c1` came in with a composite z-score of 0.454.

With `COC(=O)[C@@]1(Cc2ccc(OC)cc2)[C@H]2c3cc(C(=O)N(C)C)n(Cc4cccc5ccccc45)c3C[C@H]2CN1C(=O)c1ccccc1`, the composite z-score came to 1.03.

Consider `CC(=O)NCCCC[C@@H]1NC(=O)[C@@H]2C[C@H](C(=O)NCCCCCCNC(=O)CS)[C@H](c3cccc(OCCO)c3)N2C1=O`, for which the composite z-score stood at 0.379.

On to `COCCOC(=O)N1C(=O)[C@@]2(c3cc(C#CCNC(N)=O)ccc31)[C@H](C(=O)NC[C@H](O)c1ccccc1)[C@H]1C(=O)O[C@H](c3ccccc3)[C@H](c3ccccc3)N1[C@@H]2c1ccccc1OCCO`, for which the composite z-score is 0.592.

Regarding `COC(=O)[C@@]1(Cc2ccc(OC)cc2)[C@H]2c3cc(C(=O)N4CCCC4)n(Cc4ccccc4)c3C[C@H]2CN1C(=O)c1ccccc1`, the composite z-score amounted to 1.1.

`C=C(CCCC)C(=O)CC[C@@H](OC(=O)c1cccnc1)c1ccc(CO)o1` came in with a composite z-score of 0.828.

In turn, `COc1ccc(C(=O)O[C@H]2CC[C@]3(C)C4=C(CCC3C2(C)C)[C@]2(C)CC[C@H]([C@H](C)CCCC(C)C)[C@@]2(C)CC4)cc1` (stereo not given in full) yielded a composite z-score of 0.103.

`[N-]=[N+]=NCc1ccccc1[C@@H]1OC(c2ccc(OCCCO)cc2)=N[C@]1(Cc1ccccc1N=[N+]=[N-])C(=O)N1CCOCC1` had a composite z-score of 1.13.

The compound `COc1ccc([Si](C)(C)[C@@H]2[C@@H](CC(=O)N3Cc4ccccc4C[C@H]3CO)O[C@]3(C(=O)N(C)c4c(Br)cc(C)cc43)[C@H]2C)cc1` returned a composite z-score of 1.03.

Turning to `C=CC[C@@]1(C(=O)NCc2ccccc2)N=C(c2ccc(OCCCO)cc2)O[C@@H]1c1ccccc1N=[N+]=[N-]`, the composite z-score is 1.

Turning to `CC(CO)N1C(=O)[C@@H]2C3C(=O)OCCC/C=C\[C@H]3OC23C=CCN(c2ccc4ccccc4c2)C(=O)[C@@H]13` (stereo not given in full), the composite z-score turned out to be 0.0312.

On to `C=CCOC(=O)[C@@H]1[C@H]2C(=O)O[C@H](c3ccccc3)[C@H](c3ccccc3)N2[C@H](c2ccc(OCCOC(=O)[C@@H]3C[C@@H]4C(=O)N[C@@H](CCCC[N+](C)(C)C)C(=O)N4[C@@H]3c3cccc(OCCO)c3)cc2)[C@@]12C(=O)Nc1ccc(I)cc12`, for which the composite z-score was found to be 0.347.

In the case of `CCOC(=O)C[C@H]1[C@H](OC(=O)Cc2ccc3c(c2)OCO3)[C@@H](NC(=O)c2ccc3ccccc3c2)c2cc(OCCCO)ccc2N1C(=O)c1ccccc1`, the composite z-score turned out to be 0.271.

Regarding `[N-]=[N+]=Nc1ccccc1C[C@]1(C(N)=O)N=C(c2ccc(OCCCO)cc2)O[C@H]1c1ccccc1`, the composite z-score was found to be 1.23.

In the case of `COC(=O)C=C(CC(O)c1cccc(Cl)c1)OC` (stereo not given), the composite z-score was 1.04.

As to `Cc1ccc(C(C)CC(O)C2C=CC3C(=O)N(c4ccccc4)C(=O)C3N2Nc2ccc([N+](=O)[O-])cc2)o1` (stereo not given), the composite z-score was found to be 0.646.

Take `[N-]=[N+]=Nc1ccccc1C[C@]1(C(=O)NCC(O)CO)N=C(c2ccc(OCCCO)cc2)O[C@H]1c1ccccc1N=[N+]=[N-]` (stereo not given in full): the composite z-score worked out at 0.543.

The values are drawn from PubChem BioAssay.
